Our source for the growth inhibition values is PubChem BioAssay (NCI).

This is part of a sample that, as a whole, favours compounds with a hit. Of some 79,000 tested, about 15% had one in any assay. Activity calls are given as the source filed them. Cut-off read from the data, not from the text of the source: active = growth inhibition above about 70%; inactive = the rest.

The nature of one test: NCI Yeast Anticancer Drug Screen. Data for the wt1 strain (AID 149).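 Note: 0% = growth of vehicle-treated wt1 cultures.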 To be noted: S. cerevisiae wt1 strain (SPY 50644) growth inhibition; at 33.0 µM; stronger effect = higher value. The gist of the method:
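Readout: yeast growth inhibition, normalised to vehicle controls, in the wt1 strain exposed to test compounds.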
Regarding `CS(=O)(=O)SCc1ccc([N+](=O)[O-])cc1`, the growth inhibition was 99% (active).
On the same count and under the same terms, under `Cc1csc(=S)n1OC(=O)NC1CCCCC1` stands 100% (active); under `CCOc1ccc(NC(=O)C2=C(C)NC(C)=C(C(=O)Nc3ccc(OCC)cc3)C2c2cccc([N+](=O)[O-])c2)cc1`, -28% (inactive); under `CC(C)(C)N=C(NO)c1ccccc1`, 8% (inactive).
Same read-out and setting: under `CCCCC/C(=C(\C#N)C(=O)OCC)c1ccccc1` stands -4% (inactive).
Turning to `O=C(NCCCl)Sc1ccc(Cl)cc1`, the growth inhibition is 21% (inactive).
The same measure, in the same setting: the same measure for `O=C1Nc2ccc(Br)cc2C1=Nc1ccc2c(c1)OCO2`: -12% (inactive).
Still for that read-out and setting: the same measure for `CCC(C)OC(=O)Nc1ccc(C)c(NC(=O)OC(C)CC)c1` (stereo not drawn): 2% (inactive).
The same measure, in the same setting: under `O=C(O)c1cc2ccc(Cl)cc2c(O)c1C1=CCCCC1` stands 28% (inactive); under `CN(C)Cc1cc(N=Nc2ccc(Cl)cc2)ccc1OC(=O)c1ccccc1`, 3% (inactive); under `CN1CCN(C(=O)/C=C/C(=O)c2ccccc2)CC1`, 47% (inactive).
For the compound `CCCC/C=C/C(C)(C(=O)OCC)C(=O)OCC`, the growth inhibition is -7% (inactive).
Same read-out and setting: the same measure for `Cc1nc(-c2cc3cc([N+](=O)[O-])ccc3oc2=O)cs1`: 25% (inactive); for `Cc1nc2ccccc2nc1NNc1ccccc1`: 17% (inactive); for `CN(C)[C@@H]1C(=O)C(C(N)=O)=C(O)[C@@]2(O)C(=O)C3=C(O)c4c(O)cccc4C[C@H]3C[C@@H]12`: 95% (active).
On the same count and under the same terms, the same measure for `COc1ccc(NC(=O)CC2SC(=Nc3ccccc3C)NC2=O)c([N+](=O)[O-])c1` (stereo not drawn): 10% (inactive); for `COc1cc(O)c2c(c1O)C(=O)c1cc(C)ncc1C2=O`: 39% (inactive).
The same measure, in the same setting: the same measure for `CSc1nnc(SC)nn1`: 22% (inactive).
As to `COc1cc(/C=C2\CCC/C(=C\c3ccc(O)c(OC)c3)C2=O)ccc1O`, the growth inhibition was 12% (inactive).
`CN(C)CCNC(=O)c1cccc2cc([N+](=O)[O-])ccc12`: the growth inhibition is 80% (active).
On the same count and under the same terms, the same measure for `CCC(C)(C)c1ccc(Oc2cccc(C(=O)O)c2)cc1`: 49% (inactive); for `CCCCCCSc1ncnc2[nH]ncc12`: -63% (inactive); for `CC(=O)Nc1ccc(/C=C/[N+](=O)[O-])cc1`: 6% (inactive).
As to `CCOC(=O)c1[nH]n(-c2ccccc2)c(=O)c1C=NC(=S)C(N)=S`, the growth inhibition is 29% (inactive).
Same read-out and setting: the same measure for `CCCC(O)C1CC(C(C)C)CCC1C` (stereo not drawn): 3% (inactive); for `O=[n+]1c2ccccc2n([O-])c2cc(Br)ccc21`: 99% (active); for `CN(C)CCNC(=O)c1cccc2c1Oc1c(cccc1[N+](=O)[O-])O2`: -12% (inactive).
Still for that read-out and setting: under `Nc1ncc(-c2ccc(Br)cc2)s1` stands 92% (active); under `Cc1cc2cc3cc(C)c(N)cc3nc2cc1N`, 56% (inactive); under `CC12C(=O)OC(=O)C(c3ccccc31)c1ccccc12`, 2% (inactive).
On the same count and under the same terms, the same measure for `c1ccc2c(OCC3CO3)cccc2c1` (stereo not drawn): 4% (inactive); for `CCOC(=N)c1ccc(O)c(OC)c1`: -1% (inactive).
Consider `Nc1cc(N)c(N=Nc2cccc3c(S(=O)(=O)O)cccc23)cc1N=Nc1cc([N+](=O)[O-])ccc1O`, for which the growth inhibition is 8% (inactive).
The same measure, in the same setting: the same measure for `COC(=O)Oc1cc(Cl)c(Cl)cc1Cl`: -4% (inactive); for `O=C(O)C1CC(c2ccccc2)=NN1c1ccccc1` (stereo not drawn): -11% (inactive).
Same read-out and setting: under `COc1cc([C@@H]2c3cc4c(cc3[C@@H](Nc3ccc(NC(=O)c5cc([N+](=O)[O-])cn5C)cc3)[C@H]3COC(=O)[C@H]23)OCO4)cc(OC)c1O` stands 32% (inactive); under `O=C(O)c1ccccc1/C=N/N=C1c2ccccc2-c2ccccc21`, 0% (inactive).
On the same count and under the same terms, under `O=C1CC(=O)c2ccccc21` stands 5% (inactive).
As to `Nc1ncnc2c1ncn2C1OC(CO)CC1O` (stereo not drawn), the growth inhibition was 54% (inactive).

The same test, now with this note: S. cerevisiae wt1 strain (SPY 50644) growth inhibition; at 100.0 µM; stronger effect = higher value.
For `CS(=O)(=O)SCc1ccc([N+](=O)[O-])cc1`, the growth inhibition is 98% (active).
Still for that read-out and setting: the same measure for `Cc1csc(=S)n1OC(=O)NC1CCCCC1`: 99% (active); for `CCOc1ccc(NC(=O)C2=C(C)NC(C)=C(C(=O)Nc3ccc(OCC)cc3)C2c2cccc([N+](=O)[O-])c2)cc1`: 79% (active).
The same measure, in the same setting: the same measure for `CC(C)(C)N=C(NO)c1ccccc1`: 45% (inactive).
As to `CCCCC/C(=C(\C#N)C(=O)OCC)c1ccccc1`, the growth inhibition is -4% (inactive).
In the case of `O=C(NCCCl)Sc1ccc(Cl)cc1`, the growth inhibition was 80% (active).
On to `O=C1Nc2ccc(Br)cc2C1=Nc1ccc2c(c1)OCO2`, for which the growth inhibition was 2% (inactive).
The same measure, in the same setting: under `CCC(C)OC(=O)Nc1ccc(C)c(NC(=O)OC(C)CC)c1` (stereo not drawn) stands 73% (active).
For `O=C(O)c1cc2ccc(Cl)cc2c(O)c1C1=CCCCC1`, the growth inhibition is 73% (active).
Still for that read-out and setting: the same measure for `CN(C)Cc1cc(N=Nc2ccc(Cl)cc2)ccc1OC(=O)c1ccccc1`: -1% (inactive); for `CN1CCN(C(=O)/C=C/C(=O)c2ccccc2)CC1`: 87% (active); for `CCCC/C=C/C(C)(C(=O)OCC)C(=O)OCC`: 3% (inactive).
On the same count and under the same terms, under `Cc1nc(-c2cc3cc([N+](=O)[O-])ccc3oc2=O)cs1` stands 92% (active).
`Cc1nc2ccccc2nc1NNc1ccccc1`: the growth inhibition is 20% (inactive).
The same measure, in the same setting: under `CN(C)[C@@H]1C(=O)C(C(N)=O)=C(O)[C@@]2(O)C(=O)C3=C(O)c4c(O)cccc4C[C@H]3C[C@@H]12` stands 99% (active); under `COc1ccc(NC(=O)CC2SC(=Nc3ccccc3C)NC2=O)c([N+](=O)[O-])c1` (stereo not drawn), 36% (inactive); under `COc1cc(O)c2c(c1O)C(=O)c1cc(C)ncc1C2=O`, 48% (inactive).
On the same count and under the same terms, the same measure for `CSc1nnc(SC)nn1`: 99% (active); for `COc1cc(/C=C2\CCC/C(=C\c3ccc(O)c(OC)c3)C2=O)ccc1O`: 15% (inactive); for `CN(C)CCNC(=O)c1cccc2cc([N+](=O)[O-])ccc12`: 93% (active).
The same measure, in the same setting: under `CCC(C)(C)c1ccc(Oc2cccc(C(=O)O)c2)cc1` stands 59% (inactive); under `CCCCCCSc1ncnc2[nH]ncc12`, -5% (inactive).
Take `CC(=O)Nc1ccc(/C=C/[N+](=O)[O-])cc1`: the growth inhibition was 75% (active).
The same measure, in the same setting: the same measure for `CCOC(=O)c1[nH]n(-c2ccccc2)c(=O)c1C=NC(=S)C(N)=S`: 98% (active).
`CCCC(O)C1CC(C(C)C)CCC1C` (stereo not drawn): the growth inhibition was 75% (active).
On the same count and under the same terms, the same measure for `O=[n+]1c2ccccc2n([O-])c2cc(Br)ccc21`: 98% (active).
Same read-out and setting: the same measure for `CN(C)CCNC(=O)c1cccc2c1Oc1c(cccc1[N+](=O)[O-])O2`: 29% (inactive); for `Nc1ncc(-c2ccc(Br)cc2)s1`: 98% (active); for `Cc1cc2cc3cc(C)c(N)cc3nc2cc1N`: 89% (active).
Take `CC12C(=O)OC(=O)C(c3ccccc31)c1ccccc12`: the growth inhibition was 9% (inactive).
On the same count and under the same terms, under `c1ccc2c(OCC3CO3)cccc2c1` (stereo not drawn) stands 18% (inactive); under `CCOC(=N)c1ccc(O)c(OC)c1`, -3% (inactive); under `Nc1cc(N)c(N=Nc2cccc3c(S(=O)(=O)O)cccc23)cc1N=Nc1cc([N+](=O)[O-])ccc1O`, 19% (inactive).
With `COC(=O)Oc1cc(Cl)c(Cl)cc1Cl`, the growth inhibition is 0% (inactive).
The same measure, in the same setting: under `O=C(O)C1CC(c2ccccc2)=NN1c1ccccc1` (stereo not drawn) stands 93% (active); under `COc1cc([C@@H]2c3cc4c(cc3[C@@H](Nc3ccc(NC(=O)c5cc([N+](=O)[O-])cn5C)cc3)[C@H]3COC(=O)[C@H]23)OCO4)cc(OC)c1O`, 36% (inactive).
For the compound `O=C(O)c1ccccc1/C=N/N=C1c2ccccc2-c2ccccc21`, the growth inhibition is 7% (inactive).
Same read-out and setting: under `O=C1CC(=O)c2ccccc21` stands 17% (inactive); under `Nc1ncnc2c1ncn2C1OC(CO)CC1O` (stereo not drawn), 87% (active).
